# Sampled rows, rich in hits. Any-hit rate of the full collection: about 19%.
# SW480 rerep = induces DNA re-replication in SW480 colon adenocarcinoma cells; hit rate 1.8% among 340,000; Potency, µM (titrated, usually from 46.1 µM), inactives show top-dose re-replication activation, most hits filed as activators; SW480 DNA re-replication, Hoechst DNA content imaging, 48 h; AID 624297; further: potency means the concentration at half of the fitted maximal effect; % of control where 0% means no effect; nearly all actives have a fitted effect of over 55% in size
#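 SW480 cells exposed to compounds for 48 hr at 37 C, 5% CO2, then Hoechst-stained 40 min. Nuclear DNA content imaged by fluorescence scanning (405 nm excitation, 500-530 nm emission); re-replication scored as increased high-intensity nuclei.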
# TDP1 cell noCPT = qHTS for Inhibitors of human tyrosyl-DNA phosphodiesterase 1 (TDP1): qHTS in cells in absence of CPT; DT40 Tdp1-/- hTDP1 cells, no CPT, ATP luminescence, 48 h; Potency, µM (top dose mostly 46.2 µM), without a hit: at the highest dose activity change, negative = growth inhibition, hits mostly inhibitors; hit rate 15% among 420,000; AID 686978, 2013; further: potency means the concentration at half of the fitted maximal effect; on the % scale 0 is the no-effect control and ±100 the full control effect; nearly all actives have a fitted effect of over 55% in size
#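 Camptothecin absent (DMSO only). Human TDP1-complemented DT40 knockout cells, 400 cells/well, 37 °C for minimum 48 hr; ATP measured via CellTiter-Glo, 30 min dark incubation, luminescence.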
# TDP1 cell CPT = DT40-hTDP1 cell growth loss with CPT | chicken DT40 Tdp1-/-;hTDP1 cells + 20 nM CPT, ATP luminescence, 48 h | Potency, µM (doses to about 46.2 µM), for the others: top-dose activity change, negative = growth inhibition, actives largely listed as inhibitors | hit rate 12% among 420,000 | AID 686979; further: potency means the concentration at half of the fitted maximal effect; on the % scale 0 is the no-effect control and ±100 the full control effect; nearly all actives have a fitted effect of over 55% in size
#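 Chicken DT40 Tdp1-/- cells complemented with human TDP1, 400 cells/well, exposed to compounds plus 20 nM camptothecin for at least 48 h at 37 C; viability read as ATP content by CellTiter-Glo luminescence.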
# BCR signal inh = chronic active BCR signaling inhibition | ABC-DLBCL IkBa-CBG/CBR reporter, luminescence ratio, 4 h | AID 493014 | hit rate 0.05% among 340,000 | Potency, µM (highest dose often 46.1 µM), without a hit: top-dose activity change, negative = inhibition, most hits filed as inhibitors; active means well fitted inhibition curve with a large enough effect in the signal ratio, with a control signal flat, not every such curve was filed as active; inconclusive means small, poorly fitted or top-dose-only effect, or effect the other way, or a change in a side signal; the % refers to the signal ratio;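 further: potency means the concentration at half of the fitted maximal effect; plate controls were basal doxycycline-induced cells for no effect and cells given 10 µM MG132 for full effect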
#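 Compounds up to 46 uM were incubated four hours with TMD8 cells whose green CBG68 luciferase is fused to IkappaBalpha; red CBR luminescence normalised the signal, and concentration-effect curves were fitted to fusion, red and ratio data.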
# IL1B secr inh = inflammasome signaling inhibition, IL-1 beta readout. THP-1 LPS/ATP IL-1B secretion, AlphaLISA, 16 h; stronger effect = lower value. hit rate 4.7% among 360,000. activity change, % at 57.5 µM; in the data active means activity change below about -50%; inconclusive means mostly about -30% to -49%; further: on the % scale 0 is the no-effect control and ±100 the full control effect
#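 Secreted IL-1B measured by AlphaLISA bead assay after 16 h compound exposure of THP-1 cells; compounds (final up to 57.5 uM) added 1 h before LPS (250 ng/mL) and ATP (1.25 mM) stimulation; lower signal means less secretion.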
# MCF10A rereplic = inducers of DNA re-replication in MCF 10A breast cells | AID 624296 | Potency, µM (top dose mostly 46.1 µM), for the others: top-dose activity, positive = re-replication, hits mostly activators | MCF 10A DNA re-replication, Hoechst nuclear intensity, 48 h | hit rate 2.9% among 350,000; further: potency means the concentration at half of the fitted maximal effect; % of control where 0% means no effect; nearly all actives have a fitted effect of over 50% in size
# Active calls of the source: *; i = inactive; ? = inconclusive; . = no result shown; [ ] = another dose, or the depositor's remark. Unless noted, the call rests on the fitted dose curve; in most records, active means well fitted curve in the direction sought with a large enough effect; inconclusive means small, poorly fitted or top-dose-only effect, or another doubt; inactive means no such curve, though single readings can be large; an effect the other way counts as inactive or inconclusive.
SMILES,SW480 rerep,TDP1 cell noCPT,TDP1 cell CPT,BCR signal inh,IL1B secr inh,MCF10A rereplic
COc1ccccc1N1CCN(C(=O)CSc2nc(-c3ccco3)cc(C(F)(F)F)n2)CC1,?,23.1µM*,?,1.7%,-2.3,?
Cc1[nH][nH]c(=O)c1C(c1c(C)[nH][nH]c1=O)c1cn(Cc2ccc(Cl)c(Cl)c2)c2ccccc12,9.2µM*,2.06µM*,2.06µM*,?,-97.6*,?
CN(C)c1cc2c3ccccc3n(C)c2cc1N,7.7%,-19.1%,-21.9%,.,-0.2,?
COc1ccc(NC(=S)NC2CCCCCC2)c(OC)c1,-0.5%,23.1µM*,?,-4.9%,-6.7,9.8%
COCCNC(=O)C1(C)CCCN(Cc2ccc(-n3ccnc3)cc2)C1 (stereo not drawn),.,-0.1%,1.9%,.,29.2,.
COc1ccc(NC(=O)NNC(=O)C(C)Oc2ccc3ccccc3c2)cc1 (stereo not drawn),2.8%,1.6%,12.9%,9.1%,-8.2,5.2%
COc1ccccc1NC(=S)N(Cc1cccs1)C1CCCC1,-5.5%,6.51µM*,?,0.4%,-62.5*,11.0%
COc1cccc(N2CCN(C(=O)c3ccc(CS(=O)Cc4ccccc4Cl)o3)CC2)c1 (stereo not drawn),-6.9%,?,?,-0.8%,-15.5,24.4%
Cc1ccnc(NC(=O)C2CCN(S(=O)(=O)c3cccc4nonc34)CC2)c1,-0.4%,-29.2%,-1.6%,-2.4%,-50.7*,-18.8%
COc1ccc(/C=C/C(=O)NC(=S)NNC(=O)c2cc(OC)c(OC)c(OC)c2)cc1OC,1.9%,14.6µM*,?,-18.4%,0.0,0.5%
C#Cc1ccc(NC(=O)C2(C)CCN2C(=O)c2cc(C)n(C)n2)cc1 (stereo not drawn),.,?,?,.,-4.6,.
CN(C)c1ccc(N=Nc2ccccc2C(=O)OCC(=O)N(C)C2CCCCC2)cc1,-9.1%,-14.4%,7.5%,0.5%,-4.7,7.5%
Cc1ccc(S(=O)(=O)N2CCC(N3CCN(Cc4ccccc4)C(=O)C3=O)CC2)cc1C,.,?,-17.3%,.,.,.
CN(C)c1ccc(N=Nc2ccccc2C(=O)OCC(=O)NC2CCCC2)cc1,2.6%,?,25.9µM*,?,?,?
CN1C(=O)c2ccccc2Sc2ccc(NC(=O)COc3ccc(Cl)cc3)cc21,.,11.6µM*,20.6µM*,?,.,.
COc1ccc(Cn2ccnc2SCC(=O)Nc2cc(C(F)(F)F)ccc2Cl)cc1,.,-14.9%,-6.5%,.,.,.
Cc1ccc(N(CC(=O)N2CCN(c3cc(Cl)ccc3C)CC2)S(=O)(=O)c2c(C)noc2C)cc1,.,9.2µM*,20.6µM*,.,.,.
CC1(C(=O)NS(=O)(=O)c2ccc3ccccc3c2)CCN1C(=O)CC1CCCCC1 (stereo not drawn),.,9.7%,-3.1%,.,41.0,.
CCn1c(=O)c2cc(C(=O)NCCCN3CCC(C)CC3)sc2c2ccccc21,.,18.4µM*,23.1µM*,.,.,.
CCOC(=O)c1nnn(C(CC)C(=O)Nc2c(C)cccc2C)c1C(=O)OCC (stereo not drawn),.,-3.8%,-4.2%,.,.,.
CCOc1ccc(NC(=O)CSc2cn(CC(=O)N3CCOCC3)c3ccccc23)cc1,.,-28.8%,?,.,.,.
CCCCC(=O)OCc1c(-c2cccc(OC)c2)ncc2ccccc12,2.4%,?,?,?,-1.0,8.8%
CC(=O)c1cccc(-c2cnc3c(NC=O)cc(-c4ccc(F)cc4)cn23)c1,.,?,16.4µM*,.,107.9,.
CC(C)c1ccc(NC(=O)C2Cc3ccccc3N2C(=O)c2ccccc2)cc1 (stereo not drawn),.,5.8µM*,18.4µM*,.,.,.
Nc1ccc(C(=O)Nc2nc3ccccc3s2)cc1,2.4%,-27.6%,-4.1%,?,-27.2,?
SMILES,SW480 rerep,TDP1 cell noCPT,TDP1 cell CPT,BCR signal inh,IL1B secr inh,MCF10A rereplic
Cc1cccc(NC(=S)N(Cc2cccs2)Cc2cc3cc(C)cc(C)c3[nH]c2=O)c1,-1.6%,9.2µM*,13µM*,?,2.7,10.2%
Cc1nn(-c2ccc(Cl)cn2)c2c1C(=O)CC(C)(C)C2Br (stereo not drawn),?,?,?,.,3.0,78.9%
CCc1ccc(NC(=O)N(Cc2cccnc2)Cc2ccco2)cc1,-4.7%,-13.7%,-17.7%,?,-15.6,1.4%
COCCCN1C(=O)C(CC(=O)NC(c2ccccc2)c2ccccc2)CC(C(=O)N(C(C)C)C(C)C)=C1C (stereo not drawn),.,?,?,.,-10.7,.
CCOC(=O)c1ccc(S(=O)(=O)NNS(=O)(=O)c2ccc(C)cc2)cc1,-5.9%,0.7%,10.8%,0.3%,-25.7,-7.5%
COc1ccc(OC)c(C2(O)CSC(=Nc3cccnc3)N2Cc2ccco2)c1 (stereo not drawn),-1.9%,18.4µM*,14.6µM*,?,-2.0,10.5%
CCNS(=O)(=O)c1ccc2c(c1)NCC2,5.8µM*,8.9%,1.1%,0.5%,13.5,-4.8%
NCCCCc1cn(CC(=O)N2CCNCC2)nn1,?,3.6%,21.9%,5.4%,2.2,14.5%
CN(C)c1c2ccccc2nc2c(F)c(F)c(F)c(F)c12,?,20.6µM*,23.1µM*,0.5%,-95.8*,?
CCOc1cc([N+](=O)[O-])cc(/C=N/NC(=O)c2c(-c3ccccc3)noc2C)c1O,8.2µM*,?,?,-1.4%,132.3,14.9%
Cc1cccc(C)c1NC(=O)CSc1nc(-c2ccco2)cc(C(F)(F)F)n1,20.6µM*,?,?,5.0%,15.1,8.3%
CCc1cccc(CC)c1NC(=O)COC(=O)CC1c2ccccc2CCN1S(=O)(=O)c1ccc(F)cc1 (stereo not drawn),13.5%,23.1µM*,?,2.9%,i,12.7%
O=C(CSc1nc(-c2ccco2)cc(C(F)(F)F)n1)Nc1ccc(C(=O)N2CCCCC2)cc1,-10.7%,6.51µM*,7.31µM*,4.2%,7.2,6.9%
Cc1ccc2c(c1)-c1c(c(C(=O)N3CCN(c4cc(Cl)ccc4C)CC3)nn1C)CS2,.,18.4µM*,?,.,.,.
CCCCSCc1nc2nc(Cl)c(Cl)nc2[nH]1,.,18.4µM*,16.4µM*,.,-0.7,.
Cc1cc2ncn(S(=O)(=O)c3ccc(F)cc3)c2cc1C,2.7%,0.8%,-6.5%,0.4%,2.0,8.3%

# Assay outcomes from PubChem BioAssay.
